Compound activity deposited in PubChem by several laboratories.
p97 ATPase inh = inhibitors of human p97 ATPase. recombinant p97 ATPase, Kinase-Glo ATP luminescence, 3 h. inhibition, % at 8 µM. actives 0.42% (n = 220,000); in the data active = inhibition above about 15%;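 note: 0% = DMSO vehicle and 100% = wells lacking enzyme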
Target sequence (P55072 whole entry, looked up): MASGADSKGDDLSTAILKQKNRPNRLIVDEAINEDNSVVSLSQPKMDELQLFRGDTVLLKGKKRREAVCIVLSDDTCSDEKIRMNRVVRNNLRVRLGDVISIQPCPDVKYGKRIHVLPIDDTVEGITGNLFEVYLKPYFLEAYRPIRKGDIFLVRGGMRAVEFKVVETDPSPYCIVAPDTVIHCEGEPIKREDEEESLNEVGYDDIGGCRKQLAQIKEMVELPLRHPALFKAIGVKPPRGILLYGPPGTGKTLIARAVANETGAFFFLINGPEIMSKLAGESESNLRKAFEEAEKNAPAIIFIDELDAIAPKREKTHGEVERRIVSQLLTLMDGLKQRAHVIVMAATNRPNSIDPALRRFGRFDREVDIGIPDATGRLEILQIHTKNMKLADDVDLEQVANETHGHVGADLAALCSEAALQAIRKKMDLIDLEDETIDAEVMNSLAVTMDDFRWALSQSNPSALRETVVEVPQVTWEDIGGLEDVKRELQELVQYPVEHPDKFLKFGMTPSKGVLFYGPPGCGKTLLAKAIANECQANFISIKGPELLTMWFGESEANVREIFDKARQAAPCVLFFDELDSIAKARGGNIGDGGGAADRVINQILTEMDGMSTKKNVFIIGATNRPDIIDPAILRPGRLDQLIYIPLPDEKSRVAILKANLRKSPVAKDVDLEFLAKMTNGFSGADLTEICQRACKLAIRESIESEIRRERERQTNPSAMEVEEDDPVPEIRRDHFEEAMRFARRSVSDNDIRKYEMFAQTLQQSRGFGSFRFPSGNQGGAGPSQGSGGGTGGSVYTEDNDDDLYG
LYPLA2 counter = blocks human lysophospholipase 2, a PME1 counter-screen. O95372. recombinant LYPLA2, FP-Rh probe fluorescence polarization. inhibition, % at 5.9 µM. actives 0.38% (n = 320,000);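 active = inhibition above the screen-wide mean plus 3 SD, limit set per campaign, cut at about 26% in these data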;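 note: 0% = LYPLA2 with DMSO and 100% = wells lacking LYPLA2 enzyme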
Redox H2O2 prof = compounds producing H2O2 with reducing agent – biochemical, NIH compound library profiling, artefact control for MLSCN library redox annotation, primary screen; DTT-dependent redox cycling H2O2, phenol red/HRP absorbance; 100% = 100 µM peroxide control, 0% = buffer; AID 878; activation, % at 10 µM; actives 0.03% (n = 200,000);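 active = activation of at least 50% relative to the plate's high and low controls in the primary single-dose screen; inactive = activation below 50%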;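 note: compound incubated with DTT at 0.8 mM final as the reducing agent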
LYPLA1 counter = counter-screen for PME1 inhibitors: inhibitors of human LYPLA1 | O75608 | actives 0.16% (n = 320,000) | recombinant LYPLA1, FP-Rh probe fluorescence polarization | inhibition, % at 5.9 µM;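 active = inhibition above the mean of all tested compounds plus 3 SD, set per campaign, cut at about 14% in these data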;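 note: inhibitors block serine hydrolase probe labeling of LYPLA1 so polarization falls; 0% = enzyme with DMSO and 100% = wells lacking LYPLA1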
LYPLA2 conf = LYPLA2 (human) inhibition, confirmation counter-screen | inhibition, % at 5.9 µM | actives 72% (n = 1,100) | recombinant LYPLA2, FP-Rh probe fluorescence polarization | shares compounds with LYPLA2 counter;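 active = mean inhibition across replicates above the hit cutoff set in the primary screen, cut at about 26% in these data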;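 note: blocked labeling of the enzyme by serine hydrolase FP-Rh probe lowers polarization; 0% = enzyme with DMSO and 100% = wells lacking LYPLA2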
LYPLA2 gel ABPP = inhibitors of human LYPLA2. actives 30% (n = 150). rhLYPLA2 in mouse brain proteome, gel ABPP FP-Rh. inhibition, % at 20 µM. shares compounds with LYPLA2 counter. AID 652029;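 active = inhibition of LYPLA2 enzyme probe labeling above about 50%, limit read from the data; inactive = inhibition below that limit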;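 note: loss of FP-Rh probe labeling of the LYPLA2 gel band measured as band density; 0% = DMSO only control band and 100% = blank gel background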
The depositor's hits bear a star; · = no result given. Rows were chosen to be rich in hits. Some 0.74% of all compounds tested hit in one or more screens of this group.

SMILES	p97 ATPase inh	LYPLA2 counter	Redox H2O2 prof	LYPLA1 counter	LYPLA2 conf	others
O=C(C1CCC(Cn2c(=O)[nH]c3ccccc3c2=O)CC1)N1CCN(c2ccccc2)CC1 (centres undefined)	4	20	1	6	·
O=C(COc1ncnc2cc(Cl)ccc12)c1ccccc1	4	2	·	0	·
CC(OC(=O)CCC(=O)N1CCN(S(=O)(=O)c2ccc3ccccc3c2)CC1)C(=O)NC(N)=O (centres undefined)	·	-5	·	-1	·
CCOC(=O)N1CCN(C(=O)c2cc3cc(F)ccc3[nH]2)CC1	·	5	·	2	·
O=C(CN1CCN(Cc2ccc3c(c2)OCO3)CC1)Nc1ccc(N2CCOCC2)cc1	5	2	0	0	·
COc1ccc(C(=O)ON=C2CCN(c3ccc([N+](=O)[O-])cc3)CC2)cc1	6	35*	3	8	39*
Cc1cc(C)cc(NC(=O)OCCN2CCN(Cc3ccccc3)CCC2=O)c1	0	-8	0	-6	·
CC(=O)Nc1cccc(C(=O)OC(C)C(=O)N2CCc3ccccc32)c1 (centres undefined)	·	28*	·	0	28*
COc1cc(/C=C2\SC(=Nc3ccc(O)cc3)NC2=O)cc(OC)c1OC	4	10	·	3	·
NC(=O)CC(NC(=O)c1ccccc1)c1ccc(N2CCN(c3ccccc3)CC2)c([N+](=O)[O-])c1 (centres undefined)	·	14	·	-4	·
COc1ccc(C)cc1S(=O)(=O)N1CCC(C(=O)NC2CCCC2)CC1	·	-7	·	-5	·
CC(=O)c1ccc(OCC(O)CN2CCN(S(=O)(=O)c3c(C)c(C)cc(C)c3C)CC2)cc1 (centres undefined)	·	19	·	14	·
Cc1csc2c(=O)sc(NC(=O)c3ccc(F)cc3)nc12	11	9	·	2	·
COc1ccc(C)cc1NC(=O)C1CCC(CNc2c(N3CCOCC3)c(=O)c2=O)CC1 (centres undefined)	-1	-2	0	1	·
NC1=NC(c2ccccc2)N=C(Nc2ccccc2)N1 (centres undefined)	6	2	·	3	·
COc1cccc(C2=NOC(C(=O)NC3CCCCC3)C2)c1 (centres undefined)	-3	9	2	4	·
CC1CCN(CCCNC(=O)c2ccc3c(=O)n(CCc4ccccc4)c(=O)[nH]c3c2)CC1	-1	-5	0	-5	·
CC(C)(C)c1ccc(C(=O)NN2C(=O)CSC2=S)cc1	2	-4	·	-3	·
CC(=O)c1ccc(S(=O)(=O)N2CCC(NC(=O)Nc3cccc(F)c3)CC2)cc1	3	37*	-1	-3	47*
NNC(=O)c1oc2nc(-c3ccccc3)cc(-c3ccccc3)c2c1N	·	32*	·	-1	9
CN(C(=O)c1ccc(NC(=O)Cc2cccc(NC(=O)C3CCN(C(=O)C4CCCC4)CC3)c2)cc1)C1CCCC1	·	32*	·	3	-5
COc1ccc(CN(C(C)=O)c2ccccc2C(=O)O)cc1	3	2	·	2	·
COc1ccc(-n2c(C)cc(C(=O)Cn3nnc4ccccc4c3=O)c2C)cc1	3	27*	2	-1	20
O=C(C1CCN(c2ncnc3c2nc2n3CCCCC2)CC1)N1CCN(c2ccc(F)cc2)CC1	·	40*	·	2	32*
CCOC(=O)C(Cc1ccccc1)c1ccnc2ncnn12 (centres undefined)	1	35*	0	4	10
SMILES	p97 ATPase inh	LYPLA2 counter	Redox H2O2 prof	LYPLA1 counter	LYPLA2 conf	others
O=C(O)CN1C(=O)/C(=C\c2cccc(OCc3ccc(Cl)cc3)c2)SC1=S	·	28*	·	-3	27*
O=C(/C=C/c1cccc(Br)c1)N1CCN(c2cccc(C(F)(F)F)c2)CC1	0	-1	0	-7	·
O=C(ON=C1CCN(c2ccc([N+](=O)[O-])cc2)CC1)c1ccccc1	2	37*	2	4	35*
COc1ccccc1-n1cc(C(=O)NCC(=O)N2CCN(c3ccccc3)CC2)c2ccccc2c1=O	-1	37*	-3	4	27*
Cn1c(SCC(=O)Nc2ccc3cn[nH]c3c2)nnc1-c1cccs1	5	29*	1	4	-2
C/C(=N\NC(=O)CC1N=C(Cc2ccccc2)NNC1=O)c1ccccc1 (centres undefined)	5	4	2	4	·
O=C(Nc1ccc2c(c1)CCC2)C1CCN(c2c3c(nc4ncnn24)CCC3)CC1	5	12	1	-2	·
COC(=O)c1cc2c(-c3ccccc3)c(C)c3ccccn3c-2c1C(=O)OC	5	6	1	2	·
O=C(COc1ccc(Cl)cc1)N1CCN(Cc2ccc3c(c2)OCO3)CC1	·	34*	·	1	29*
O=C(Nc1ccc(N2CCCCCC2)cc1)c1cccc(S(=O)(=O)N2CCOCC2)c1	·	-2	·	-3	·
CCOC(=O)c1[nH]c2ccc(Br)cc2c1NC(=O)CNC	1	3	0	0	·
O=C(c1ccc(F)cc1)C1CCN(CCn2c(=S)[nH]c3ccccc3c2=O)CC1	6	27*	·	0	28*
CCOC(=O)C1CCCN(C(=O)c2ccc3nc(-c4cccc(OC)c4)oc3c2)C1 (centres undefined)	·	56*	·	7	57*
N#Cc1nc(-c2ccco2)oc1N1CCN(c2ccccc2)CC1	2	26*	0	6	17
CCNC(=S)N1CCN(c2ccc([N+](=O)[O-])cc2)CC1	1	10	-4	2	·
CCOc1ccc(S(=O)(=O)NCCC(=O)N2CC(C)OC(C)C2)cc1 (centres undefined)	·	8	·	3	·
COc1cccc(CNC(=O)c2ccccc2NC(=O)C2=C(C)OCCS2)c1	·	-1	·	0	·
O=C(COC(=O)c1cnccn1)c1ccc(C2CCCCC2)cc1	·	31*	·	1	30*
CC(=O)c1ccc(N2CCN(C(=O)C3CCN(S(=O)(=O)c4ccc5c(c4)CC(C)N5C(C)=O)CC3)CC2)cc1 (centres undefined)	·	74*	·	1	73*	LYPLA2 gel ABPP=64*
Cc1nn(Cc2ccccc2)c(C)c1NC(=O)c1cc(-c2ccco2)on1	-3	7	0	0	·
O=C(N/N=C/c1cccc(Oc2ccc([N+](=O)[O-])cc2[N+](=O)[O-])c1)c1cncc(Br)c1	5	45*	3	-2	39*
CN(C(=O)c1ccc(NC(=O)Cc2ccc(NC(=O)C3CCCN(C(=O)C4CC4)C3)cc2)cc1)C1CC1 (centres undefined)	·	60*	·	3	61*	LYPLA2 gel ABPP=45
COc1ccc(Oc2coc3cc(OC(=O)c4cccs4)ccc3c2=O)cc1	4	41*	0	4	46*
CC(=O)c1ccc(OCC(O)CN2CCN(CCN3C(=O)c4cccc5cccc(c45)C3=O)CC2)cc1 (centres undefined)	4	53*	-1	2	59*	LYPLA2 gel ABPP=20
COc1ccc(N2CCN(C(=O)CSc3ccc([N+](=O)[O-])cc3)CC2)cc1	4	54*	-1	2	49*
